# High-throughput results: PubChem BioAssay, several laboratories
# S1P4 antagonist – antagonists of human S1P4 receptor; S1P4-expressing cells, antagonist mode, reporter read-out; inhibition, % at 4.98 µM; 0.26% of 220,000 active; AID 1510; in the data active means inhibition above about 29%;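 further: 0% = wells stimulated with agonist and 100% = vehicle wells without agonist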
# Target sequence (O95977 whole entry, looked up): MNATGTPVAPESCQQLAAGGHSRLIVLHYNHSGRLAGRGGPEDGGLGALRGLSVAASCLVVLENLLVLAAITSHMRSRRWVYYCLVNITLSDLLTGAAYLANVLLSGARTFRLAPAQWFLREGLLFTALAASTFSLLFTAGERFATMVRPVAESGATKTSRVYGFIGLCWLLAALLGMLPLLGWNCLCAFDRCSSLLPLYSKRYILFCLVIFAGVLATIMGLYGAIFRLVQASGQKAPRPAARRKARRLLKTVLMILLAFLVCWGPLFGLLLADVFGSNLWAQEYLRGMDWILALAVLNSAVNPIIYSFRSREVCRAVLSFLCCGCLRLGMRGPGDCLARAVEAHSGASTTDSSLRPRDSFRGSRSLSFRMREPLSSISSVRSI
# Hsp70 act – Hsp70 transcriptional activation, primary screen; HeLa Hsp70 promoter luciferase reporter, luminescence; scaled: vehicle 0, proteasome-inhibitor control 100%; activation, % at 10 µM; 0.04% of 200,000 active; AID 1203;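 active means activation above the mean across all tested compounds plus 3 SD, cutoff set per campaign, cut at about 5.5% in these data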;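 further: 100% = MG132 at 30 µM as the positive control and 0% = DMSO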
# CHOP inh – CHOP inhibition in unfolded protein response; inhibition, % at 10 µM; 3.8% of 220,000 active; CHO-K1 CHOP-promoter luciferase, tunicamycin-induced, 15-18 h;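 active means compounds that reduced the stress-induced luciferase reporter signal by more than about 70% of percent inhibition, limit read from the data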;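 further: 0% = tunicamycin plus vehicle and 100% = wells without tunicamycin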
# S1P4 agonist – human S1P4 receptor agonism; O95977; S1P4-expressing cell line, agonist reporter assay; activation, % at 4.98 µM; 0.35% of 220,000 active; in the data active means activation above about 11%;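 further: 0% = DMSO vehicle and 100% = reference agonist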
# Starred values were filed as active, the others as inactive; x = not tested or not shown. Rows were chosen to be rich in hits. Some 4.2% of all compounds tested hit in one or more screens of this group.
SMILES,S1P4 antagonist,Hsp70 act,CHOP inh,S1P4 agonist
Cc1ccc(NC(=O)c2cc(S(=O)(=O)NCCc3ccccc3)ccc2F)cc1Cl,-21,0,84*,-1
O=C(Cc1ccc(Cl)cc1)Nc1ccccc1Sc1ccccc1,-18,0,75*,0
C/C(=N\OCC(=O)Nn1c(C)nc2ccccc2c1=O)c1ccccc1,-16,0,-9,-2
C1=C(c2ccccc2)Nc2nnnn2C1,-13,0,-6,0
CC(C)C(O)C1CCN(Cc2nc(-c3cccs3)no2)CC1 (stereo unspecified),-1,0,-29,1
Cc1ccc(-c2nc3ccccc3o2)cc1NC(=S)NC(=O)c1cc2ccccc2o1,-12,0,85*,-2
C=CCOc1c(Br)cc(CNn2cn[nH]c2=S)cc1OC,-3,0,8,1
Cc1cc(C(=O)Nc2c(C)nn(Cc3ccc(F)cc3)c2C)on1,-16,0,81*,2
CSc1nc(N)nc(SCC(=O)C23CC4CC(CC(C4)C2)C3)c1C#N,-13,0,56,-1
COc1ccc(Cl)cc1NC(=O)CN(C)C1CCCCC1,-7,0,76*,2
COc1ccc(/C=N/NC(=O)Cc2csc(Nc3cccc(C(F)(F)F)c3)n2)c(OC)c1,-13,0,95*,1
O=C(CS(=O)(=O)c1ccccc1)NC1CCCCC1,2,0,3,0
Cc1cc(C)c(OCC(=O)N/N=C/c2ccc3c(c2)OCO3)c(C)c1,-16,0,73*,2
O=C(Nc1cc(Cl)ccc1Cl)C1CC(=O)N(c2ccc(Br)cc2)C1 (stereo unspecified),-4,0,70*,1
COc1ccc(OC)c(C(=O)CSc2nccc(-c3ccc(Br)cc3)n2)c1,-20,0,80*,0
O=C(CN1CCN(C/C=C/c2ccccc2)CC1)Nc1ccccc1C(=O)NC1CC1,-19,x,-3,-1
O=C(N/N=C/c1cccc(Oc2ccccc2)c1)c1ccccc1Br,-1,0,84*,0
CCCOc1ccc(N2C(=O)CC(NCCNc3ccc([N+](=O)[O-])cn3)C2=O)cc1 (stereo unspecified),5,x,3,1
NC(=O)c1cccc2ccccc12,1,x,11,0
N#CCCN(C(=O)c1ccco1)c1ccccc1,-1,0,-11,1
O=C(NCCc1ccccc1)C(=O)N/N=C/c1ccc2c(c1)OCO2,-9,0,95*,0
O=C(NCCCO)c1cc([N+](=O)[O-])cc2c1C=Cc1ccccc1O2,-10,0,22,-3
O=C1c2ccccc2C(=O)C1c1ccc2ccccc2n1,-4,0,92*,0
CN(C)c1ccc(NC(=O)C(=O)C2C(=O)Nc3ccccc32)cc1 (stereo unspecified),-7,x,-16,0
CC1CCCN(S(=O)(=O)c2ccc(Br)s2)C1 (stereo unspecified),4,-1,23,1
SMILES,S1P4 antagonist,Hsp70 act,CHOP inh,S1P4 agonist
COc1ccc(-c2ccc(-c3nc4c(c(=O)[nH]c(=O)n4Cc4ccccc4)n3C)o2)c([N+](=O)[O-])c1,-12,0,90*,1
CCN1CCN(Cc2ccc(NC(=O)c3cc(NC(=O)c4nccnc4N)cc(OC)c3)cc2C(F)(F)F)CC1,x,x,21,x
COCCn1c(SCC(=O)Nc2ccc(OC)cc2)nc2c(oc3ccccc32)c1=O,-17,0,48,-2
CC(C)(C)NC(=O)NC(=O)COC(=O)C1=COCCO1,7,0,81*,-1
CN(C)c1ccc(NC(=O)Nc2cccc3ccccc23)cc1,12,0,86*,2
S=C(c1ccc(-c2ccc(Cl)c(Cl)c2)o1)N1CCOCC1,-17,0,47,1
O=[N+]([O-])c1cc(CN2CCN(c3ccccc3)CC2)c(O)c2ncccc12,-4,-1,77*,1
COc1ccc(/C=C/C(=O)c2cc(Cl)cc(Cl)c2O)c(OC)c1,7,x,71*,1
COc1ccc(CCn2c(=S)[nH]c3cc(C(=O)N4CCOCC4)ccc3c2=O)cc1OC,-8,0,-16,1
COC(=O)c1cc(OC)c(OC)cc1NCC(=O)Nc1ccc(C)cc1,-1,0,10,-1
CCOCCCNS(=O)(=O)c1ccc(NC(=O)CN2C(=O)c3ccccc3C2=O)cc1,-21,0,-10,1
Cc1nc(NC(=O)/C=C/c2ccccc2)sc1C(=O)NCCO,1,0,10,1
Cc1ccc(NC(=O)CCN2C(=O)c3cccc4cccc(c34)C2=O)cc1,-8,0,-2,-1
CC(C1CC2CCC1C2)n1c(COc2ccccc2F)nnc1SCC(N)=O (stereo unspecified),-4,0,-5,-2
CCOC(=O)c1c(C)[nH]c(C(=O)COC(=O)C(C)Oc2ccc(Cl)cc2Cl)c1C (stereo unspecified),-12,0,75*,0
Oc1c(N=NC(=S)Nc2ccccc2F)c2ccccc2n1Cc1ccccc1Cl,-19,0,-7,-1
O=C(CC1SCCNC1=O)Nc1cccc(Cl)c1 (stereo unspecified),10,0,5,-1
COC(=O)c1c(NC(=O)CSc2ncnc3[nH]ncc23)sc2c1CCC2,-2,0,77*,2
O=C(CSc1ccccc1)Nc1ccc(-c2nc3ccccc3[nH]2)cc1,-7,0,94*,-1
CCCNC(=S)Nc1cccc(C(F)(F)F)c1,-27,0,19,2
CC1CCN(S(=O)(=O)c2ccc3c(c2)oc(=O)n3CC(=O)NCc2ccc3c(c2)OCO3)CC1,-23,0,83*,-1
CC(C)(C)c1csc(NC(=O)c2ccc(Cl)s2)n1,-5,1,73*,1
CCOc1c(Br)ccc2c1sc1nc[nH]c(=O)c12,-7,0,93*,-2
NC1=NC[C@@H](Cc2ccc(O)cc2)N1CCc1cccc(F)c1,x,x,2,x
c1ccc(OCc2noc(CN3CC[C@@H]4CCCC[C@H]4C3)n2)cc1,-17,0,75*,1
SMILES,S1P4 antagonist,Hsp70 act,CHOP inh,S1P4 agonist
COc1ccc(-c2ccc(SCC(=O)NCc3ccc4c(c3)OCO4)nn2)cc1OC,2,0,-15,0
COc1ccc(C(=O)C(OC(=O)c2ccc(C)c(NC(C)=O)c2)c2ccccc2)cc1 (stereo unspecified),0,0,3,-2
O=[N+]([O-])c1ccc(-c2ccc(/C=N/Nc3nc(N4CCCCC4)nc(N4CCCCC4)n3)o2)cc1,-8,0,95*,0
C/C=C/C(=O)OCC(=O)Nc1ccc(C)c(S(=O)(=O)N(C)C)c1,-18,0,-18,1
CCOC(=O)C(CCCOc1ccc(C)cc1)C(=O)OCC,-13,0,95*,1
C/C(=C1/SC(=S)N(CCC(=O)O)C1=O)c1ccc(O)cc1,-23,-1,-15,1
O=C(Nc1cccc(C(F)(F)F)c1)c1cccnc1NCCc1ccccc1,1,0,75*,-4
CC(C)CCn1c(SCCc2ccccc2)nc2c1c(=O)[nH]c(=O)n2C,-24,0,75*,0
CN1CCc2c(C#N)c(N3CCCCC3)nc(NCc3ccccc3)c2C1,-6,0,84*,0
